CYP2C19 inh: inhibitors of human CYP2C19 | CYP2C19 Supersomes, luciferin-H EGE luminescence, 30 min | AID 778 | hit rate 21% among 96,000 | inhibition, % at 5 µM;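 active = CYP2C19 inhibition above a set limit at 5 µM in the primary screen, cut at about 50% in these data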;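 also: plate controls were negative control wells for no effect and 2.5 mM tranylcypromine positive control for full effect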
Target sequence (P33261 whole entry, looked up): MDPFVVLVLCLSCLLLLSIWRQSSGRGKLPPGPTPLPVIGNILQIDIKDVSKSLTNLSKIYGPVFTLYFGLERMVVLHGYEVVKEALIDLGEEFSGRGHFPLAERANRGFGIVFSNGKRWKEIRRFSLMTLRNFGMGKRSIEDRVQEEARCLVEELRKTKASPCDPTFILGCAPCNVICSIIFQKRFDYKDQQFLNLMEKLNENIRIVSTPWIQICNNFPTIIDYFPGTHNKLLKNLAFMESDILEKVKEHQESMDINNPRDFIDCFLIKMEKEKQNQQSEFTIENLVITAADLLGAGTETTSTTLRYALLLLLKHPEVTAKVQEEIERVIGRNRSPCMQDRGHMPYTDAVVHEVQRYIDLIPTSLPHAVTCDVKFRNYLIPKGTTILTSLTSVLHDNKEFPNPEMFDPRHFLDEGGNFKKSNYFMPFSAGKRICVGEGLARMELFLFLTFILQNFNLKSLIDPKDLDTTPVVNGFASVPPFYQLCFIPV
CYP2C9 act: CYP2C9 (human) activation; P11712; recombinant CYP2C9, luciferin-H conversion, luminescence; stronger effect = higher value; factor 1 = untreated enzyme, 0 = blocked; activation factor at 5 µM; hit rate 1.4% among 96,000; AID 1024;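 active = activation factor of 2 or more for CYP2C9 at a 5 µM dose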;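 also: 0 = sulfaphenazole-blocked wells and 1 = vehicle-only wells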
CYP2C19 act: cytochrome P450 2C19 (human) activation. recombinant CYP2C19, luciferin-H EGE luminescence; stronger effect = higher value; 0 = fully inhibited enzyme, 1 = untreated enzyme. AID 1025. activation factor at 5 µM. P33261. 96,000 tested, under 10 active;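 active = activation factor of at least 2 at 5 µM in the primary screen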;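 also: 0 = wells with 2.5 mM tranylcypromine and 1 = vehicle-only wells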
CYP2C9 inhib: blocks human cytochrome P450 2C9 | hit rate 20% among 96,000 | P11712 | CYP2C9 Supersomes, luciferin-H conversion, luminescence | inhibition, % at 5 µM | AID 777;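 active = blocking of liver enzyme CYP2C9 beyond about 50% at 5 µM, limit read from the data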
PostGolgi yeast: growth inhibition of a yeast mutant, post-Golgi transport screen. post-Golgi transport phenotypic cell assay. inhibition, % at 10 µM. hit rate 0.9% among 98,000;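 also: yeast cells grown in 1536-well plates; yeast grown about 18 h at 30C before absorbance read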
PostGolgi ctrl: yeast control strain growth, post-Golgi counter-screen | inhibition, % at 10 µM | hit rate 5% among 98,000 | efflux-deficient yeast background strain, growth absorbance A615, 16 h
* hit, by the source's call; . = no result shown. A selection: hits, their analogues and other compounds. The true share with any hit is near 32%. Rule as the data show it, unless noted: active = inhibition above about 30%; inactive = the rest.

SMILES | CYP2C19 inh | CYP2C9 act | CYP2C19 act | CYP2C9 inhib | PostGolgi yeast | PostGolgi ctrl
COc1ccc(OC(C)C(=O)N2CCc3ccccc3C2)cc1 (stereo not given) | 52* | 0.8 | 0.5 | 23 | -10 | 6
CC1(C)CC(NCc2ccc3c(c2)OCO3)CCO1 (stereo not given) | 25 | 0.9 | 0.8 | 12 | -10 | 3
C=CCn1c(=O)c2ccccc2n2c(SCC(=O)NCCc3ccccc3)nnc12 | 51* | 0.7 | 0.5 | 29 | -7 | -2
CCOc1ccc(CCNC(=O)C2CCCN(S(=O)(=O)c3c(C)n[nH]c3C)C2)cc1OCC (stereo not given) | 29 | 0.6 | 0.7 | 40 | 8 | 23
c1ccc(Oc2nc(Oc3ccccc3)nc(N3CCOCC3)n2)cc1 | 60* | 0.5 | 0.4 | 49 | 5 | 31*
N#Cc1c(N)nc2c(c1-c1cccc(O)c1)CCCCCC2 | 31 | 0.5 | 0.7 | 54* | -7 | 21
COc1ccc(C(=O)NC(=S)NCc2ccco2)cc1OC | 54* | 0.3 | 0.5 | 70* | -4 | 6
CCc1ccc(N(CC(=O)NC)S(C)(=O)=O)cc1 | 14 | 1 | 0.9 | -2 | -5 | 2
O=C(c1c(O)c2ccccc2oc1=O)C1CCCCC1 | -5 | 0.4 | 1 | 65* | 5 | 5
CCCCOc1nc2ccccc2nc1C(C#N)C(=O)NC1CCCCC1 (stereo not given) | 12 | 0.5 | 0.9 | 50 | 4 | -5
CCOC(=O)CN(C(=O)CSc1nnc(-c2ccc(OC)c(OC)c2)o1)c1ccc(F)cc1 | 13 | 0.6 | 0.9 | 38 | 6 | 0
Cc1[nH]c(C)c(C(=O)O)c1CNC1CCCCC1C (stereo not given) | -10 | 1.2 | 1.1 | -17 | -2 | 10
COc1ccc(N2CCN(Cc3cc(=O)oc4cc(-c5ccccc5)c(O)cc34)CC2)cc1 | 12 | 0.9 | 0.9 | 14 | -12 | 3
Cc1cc(C)c(C)c(OCC(=O)N2CCOCC2)c1 | 67* | 1.8 | 0.3 | -80 | -9 | 6
Cc1nc2ccc(S(=O)(=O)NC(C(=O)NCc3ccc4c(c3)OCO4)C(C)C)cc2s1 (stereo not given) | 51* | 0.7 | 0.5 | 31 | 1 | 1
CC(C(=O)NCCC1=CCCCC1)N1C(=O)c2ccccc2C1=O (stereo not given) | 23 | 0.8 | 0.8 | 23 | -6 | 14
CC1CCCCN1S(=O)(=O)c1cccc2cccnc12 (stereo not given) | 79* | 3.9* | 0.2 | -289 | -5 | 8
CC1CCCCN1C(=O)CSCC(=O)Nc1nc(-c2cccs2)cs1 (stereo not given) | . | . | . | . | -1 | 73*
N#CCCCSc1nnc(CSc2nc3ccccc3s2)n1-c1ccccc1 | 38 | 0.5 | 0.6 | 46 | . | .
CCOc1cc(NC(=S)NCC(C)C)c(OCC)cc1NC(=O)c1cccs1 | 2 | 0.9 | 1 | 8 | 0 | 0
O=C(c1ccccc1)c1coc2ccc(O)c(Cl)c12 | 90* | 0.4 | 0.1 | 64* | -2 | 5
CCOC(=O)N1CCN(C(=O)CCSc2ccccc2)CC1 | 71* | 0.6 | 0.3 | 38 | 0 | 12
CCN1CCN(c2cc(=O)n(-c3cc(Cl)ccc3C)c(=O)[nH]2)CC1 | 20 | 0.4 | 0.8 | 60* | 7 | 15
COc1ccc(OCC(=O)Nc2cccc(-c3nc4ccccc4o3)c2)cc1 | 38 | 0.7 | 0.6 | 34 | -3 | 2
Cc1ccc2nc3sc(C(=O)N4CCCc5ccccc54)c(N)c3cc2c1 | 87* | 0.1 | 0.1 | 92* | 7 | 50*
SMILES | CYP2C19 inh | CYP2C9 act | CYP2C19 act | CYP2C9 inhib | PostGolgi yeast | PostGolgi ctrl
CCOc1ccc(Cl)cc1S(=O)(=O)n1cnc2ccccc21 | 95* | 0.8 | 0 | 19 | 0 | 22
O=C(C1CCCCN1S(=O)(=O)c1ccccc1)N1CCN(C(c2ccccc2)c2ccccc2)CC1 (stereo not given) | 23 | 0.6 | 0.8 | 39 | 1 | 7
CS(=O)(=O)N(CC(=O)NCc1ccncc1)c1cc(Cl)cc(Cl)c1 | 100* | 0.1 | 0 | 87* | -17 | -8
COc1ccc(Br)cc1CNC(=O)C1CCN(S(=O)(=O)N2CCCC2)CC1 | 22 | 2.6* | 0.8 | -164 | 4 | 3
COc1cccc(-n2nc(C(=O)N3CC(C)CC(C)C3)c3ccccc3c2=O)c1 (stereo not given) | 47 | 0.4 | 0.5 | 58* | -3 | 13
CC1CCCN(CCCNC(=O)CCn2nc(-c3ccccc3)ccc2=O)C1 (stereo not given) | -4 | 0.1 | 1 | 87* | -3 | 28
O=S(=O)(c1ccc(F)c2ccccc12)N1CCCCC1 | 21 | 4.7* | 0.8 | -367 | 3 | 0
Cc1ccc(-n2nc3c(c2NC(=O)c2c(-c4ccccc4Cl)noc2C)CS(=O)(=O)C3)c(C)c1 | 52* | 0.2 | 0.5 | 79* | -3 | 2
O=C(Nc1ccc(C(F)(F)F)cc1)c1cccnc1N1CCOCC1 | 12 | 0.9 | 0.9 | 6 | 2 | 1
O=c1nc(N2CCOCC2)ccn1-c1nc(-c2ccccc2)oc1-c1ccccc1 | -5 | 0.5 | 1.1 | 55* | -3 | 21
CCN(CC)CCNC(=O)c1c(C)n(-c2ccccc2)c2cc(Br)c(OC)cc12 | 42 | 0.7 | 0.6 | 27 | -7 | 11
COc1c(F)c(F)c(C(=O)Nc2ccc(N3CCN(Cc4ccccc4)CC3)cc2)c(F)c1F | -22 | 0.4 | 1.2 | 57* | -1 | 5
CCCN(CCC)S(=O)(=O)c1ccc(C(=O)N2CCC(=O)c3ccccc32)cc1 | 19 | 0.8 | 0.8 | 20 | 0 | 3
CCN1CCCC1CN(Cc1cc2ccc(C)c(C)c2[nH]c1=O)C(=O)Nc1ccccc1OC (stereo not given) | -3 | 0.9 | 1 | 7 | -7 | -7
CCN(CC)S(=O)(=O)c1ccc2oc(C(=O)NCCCN3CCOCC3)c(C)c2c1 | 21 | 0.8 | 0.8 | 23 | 5 | 7
COC(=O)C1=C(C)N(c2ccccc2)/C(=C/c2cccs2)C1=O | 0 | 0.9 | 1 | 11 | 6 | 21
CCOC(=O)c1c(NCc2ccc3c(c2)OCO3)c2ccccc2[nH]c1=O | 74* | 0.9 | 0.3 | 13 | 0 | 1
Cc1ccc(CCNC(=O)C2CCN(S(=O)(=O)c3cccc4nonc34)CC2)cc1 | 5 | 1.2 | 0.9 | -22 | -3 | 3
c1ccc(-c2n[nH]c(-c3ccccn3)n2)nc1 | 67* | 0.9 | 0.3 | 14 | 13 | -2

Screening results: PubChem, several laboratories
